PubChem BioAssay

test: A549 cell viability effects, profiling panel, calcein-AM fluorescence, 48 h, basal (AID 1162); settings: higher = more signal; further: test concentration not given here

Compared with `[N-]=[N+]=NCc1ccccc1[C@@H]1OC(c2ccc(OCCCO)cc2)=N[C@]1(CCS(=O)(=O)c1ccccc1)C(=O)O`, `C=CCN1C(=O)[C@]2(CCS(=O)(=O)c3ccccc3)N=C(c3ccc(OCCCO)cc3)O[C@@H]2c2ccccc21` is higher in z-score: 0.338 for the first, 0.776 for the second.

First: CC1CC/C=C\[C@H]2OC34C=CCN(c5ccc(Cl)cc5)C(=O)[C@H]3N(C(C)CO)C(=O)[C@]4(C)C2C(=O)O1 (stereo not given in full)
Second: CCCCN1CC=CC23O[C@@H]4/C=C\CCCOC(=O)C4[C@H]2C(=O)N(CCO)[C@@H]3C1=O (stereo not given in full)
The z-score of the first is higher: 0.924 for the first, -0.129 for the second.

Compared with `C=CC[C@]1(C(=O)N2CCCCC2)N=C(c2ccc(OCCCO)cc2)O[C@H]1c1ccccc1CN=[N+]=[N-]`, `C=CC[C@@]1(C(=O)NCCCOC)N=C(c2ccc(OCCCO)cc2)O[C@@H]1c1ccccc1N=[N+]=[N-]` is higher in z-score: -0.416 for the first, 1.42 for the second.

Compared with `COc1ccc([Si](C)(C)[C@H]2[C@H](CC(=O)N3CCC[C@H]3CO)O[C@@]3(C(=O)N(Cc4ccc(N5CCOC5=O)cc4)c4ccccc43)[C@@H]2C)cc1`, `COc1ccc([Si](C)(C)[C@@H]2[C@@H](CCO)O[C@]3(C(=O)N(Cc4cccc(NC(=O)[C@H](C)O)c4)c4ccccc43)[C@H]2C)cc1` is lower in z-score: -0.585 for the first, -3.78 for the second.

Going from `Cc1cc(C)c(C(O)C2C=CC3C(=O)N(c4ccccc4)C(=O)C3N2Nc2ccccc2F)c(C)c1` (stereo not given) to `O=C1C2C=CC(C(O)c3ccco3)N(Nc3ccccc3F)C2C(=O)N1c1ccccc1` (stereo not given), the z-score rises from -0.472 to -0.356.

Going from `CC[C@@H]1O[Si](C(C)C)(C(C)C)c2c1cc(-c1cc(C)c(OC)c(C)c1)nc2-c1ccc(Oc2ccccc2)cc1` to `[N-]=[N+]=Nc1ccccc1C[C@@]1(C(N)=O)N=C(c2ccc(OCCCO)cc2)O[C@@H]1c1ccccc1N=[N+]=[N-]`, the z-score falls from -0.472 to -1.53.

First: O[C@@H](Cc1ccccc1)[C@@H](/C=C/C1CC1)N(CC#Cc1ccccc1)Cc1ccccc1Br
Second: O=C1C2C=CC(C(O)C3CC=CCC3)N(Nc3ccccc3)C2C(=O)N1c1ccccc1 (stereo not given)
The z-score of the first is higher: -0.049 for the first, -1.05 for the second.

First: COC(=O)C/C=C/C[C@]1(O)C(=O)N(C)c2ccccc21
Second: CCCNC(=O)[C@@]1(C)c2ccccc2C(=O)N(c2ccc(C)cn2)[C@H]1c1ccc(CO)cc1
The z-score of the first is higher: 1.59 for the first, 0.666 for the second.

Compared with `COC(=O)[C@@H]1N=C(c2ccc(OCCCO)cc2)O[C@@H]1C`, `COCC(=C=CC[C@H](O)c1ccccc1OCCO)C[C@H](O)c1ccccn1` is higher in z-score: 0.0963 for the first, 1.12 for the second.

Going from `CCCC=C(CCC)[C@@H](NC(=O)c1cccs1)c1ccc(C(=O)OC)cc1` to `C=C(/C(=C/C[C@H](OC(=O)c1ccncc1)c1ccc(CO)o1)c1cnc2ccccc2c1)C(C)C`, the z-score rises from 0.126 to 1.07.

First: COc1cc(NN2C(C(O)c3cc(OC)c(OC)c(OC)c3)C=CC3C(=O)N(C)C(=O)C32)cc(OC)c1OC (stereo not given)
Second: COc1cc(OC)c(C(O)C2C=CC3C(=O)N(Cc4ccccc4)C(=O)C3N2n2cnnc2)cc1Br (stereo not given)
The z-score of the first is lower: -0.991 for the first, -0.407 for the second.

First: C=CCC(OC(C)=O)[C@@H]1[C@@H](N(Cc2cc3ccccc3o2)C(=O)Cc2ccc(F)cc2)c2cc(OCCCO)ccc2N1C(=O)Cc1ccc2ccccc2c1 (stereo not given in full)
Second: CCOC(=O)C[C@H]1[C@H](OC(=O)c2cc3ccccc3oc2=O)[C@@H](NC(=O)c2ccccc2)c2cc(OCCCO)ccc2N1C(=O)c1ccccc1
The z-score of the first is higher: 0.181 for the first, 0.102 for the second.

Going from `COc1ccc(CCNC(=O)[C@@H]2c3ccccc3C(=O)N(C3CCCCC3)[C@H]2c2ccc(CO)cc2)cc1` to `COc1ccc(CCNC(=O)[C@@]2(Cc3ccccc3I)c3ccccc3C(=O)N(C3CCCCC3)[C@H]2c2ccc(CO)cc2)cc1`, the z-score falls from 1.19 to 1.

First: C[N+](C)(C)CCCC[C@@H]1NC(=O)[C@@H]2C[C@H](C(=O)NCCCCCCN)[C@H](c3cccc(OCCO)c3)N2C1=O
Second: NCCCCCNC(=O)[C@H]1C[C@H]2C(=O)N3CCC[C@H]3C(=O)N2[C@H]1c1cccc(OCCO)c1
The z-score of the first is higher: -0.148 for the first, -0.173 for the second.

Going from `COC(=O)c1c(CC[C@@H](CO)NC(=O)N2CCC[C@H]2Cn2cc(C3(O)CCCCC3)nn2)oc(C(C)=O)c1C(=O)OC` to `CO[C@H]1O[C@H](CO)[C@@H](OC(=O)Nc2ccc3c(c2)OCO3)[C@H](OC(=O)Nc2ccc3c(c2)OCO3)[C@@H]1OC(=O)Nc1ccc2c(c1)OCO2`, the z-score rises from -0.615 to -0.077.

First: CC(C)c1ccc(NN2C(C(O)c3ccc(F)cc3)C=CC3C(=O)N(c4ccccc4)C(=O)C32)cc1 (stereo not given)
Second: CC(C)C(O)C1C=CC2C(=O)N(c3ccccc3)C(=O)C2N1Nc1ccccc1 (stereo not given)
The z-score of the first is higher: 0.394 for the first, -1.17 for the second.

Going from `CCCNC(=O)[C@@H]1c2ccccc2C(=O)N(Cc2ccc(OC(F)(F)F)cc2)[C@H]1c1ccc(CO)cc1` to `NC(=O)NCC#Cc1ccc2c(c1)[C@]1(C(=O)N2)[C@H](c2ccccc2OCCO)N2[C@H](c3ccccc3)[C@H](c3ccccc3)OC(=O)[C@H]2[C@@H]1C(=O)O`, the z-score falls from 1.17 to -0.371.

Work on `CCCCC(CC)C(O)C1C=CC2C(=O)N(c3ccccc3)C(=O)C2N1Nc1ccc(C#N)cc1` (stereo not given) yielded a z-score of 1.99.
